Assay outcomes deposited in PubChem by National Center for Advancing Translational Sciences (NCATS).
Most compounds without a hit are left out; they make up all but 5.5% or so of the library.
RORg inh = qHTS for inhibitors of ROR gamma transcriptional activity; 310,000 compounds, 5.4% hits; Drosophila S2 Gal4-RORgamma UAS-luciferase reporter, 20 h; Nuclear receptor ROR-gamma (Mus musculus), P51450; Potency, µM (series often up to 53.6 µM), hits mostly inhibitors; further: nearly all actives have a fitted effect of over 60% in size
Target sequence (P51450 whole entry, looked up, the tested form may be a part): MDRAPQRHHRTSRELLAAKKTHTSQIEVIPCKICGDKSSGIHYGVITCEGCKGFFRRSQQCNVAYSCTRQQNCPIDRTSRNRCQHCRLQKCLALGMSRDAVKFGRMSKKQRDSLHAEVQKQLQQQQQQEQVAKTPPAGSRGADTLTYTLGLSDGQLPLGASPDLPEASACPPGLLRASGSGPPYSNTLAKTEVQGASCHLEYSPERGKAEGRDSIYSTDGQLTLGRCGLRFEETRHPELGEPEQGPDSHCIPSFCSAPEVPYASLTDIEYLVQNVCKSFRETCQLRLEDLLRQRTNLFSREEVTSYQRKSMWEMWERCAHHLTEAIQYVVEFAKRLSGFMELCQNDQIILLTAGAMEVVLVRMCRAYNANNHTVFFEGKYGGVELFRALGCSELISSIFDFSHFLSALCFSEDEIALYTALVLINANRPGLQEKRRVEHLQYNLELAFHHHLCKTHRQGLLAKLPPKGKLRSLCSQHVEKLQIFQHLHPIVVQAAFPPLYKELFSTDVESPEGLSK
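Read-out: Photinus luciferase luminescence; inhibitors lower reporter signal. Insect Schneider cells with Gal4-ROR gamma fusion under metallothionein promoter, UAS reporter; 700 uM final copper sulfate induction, 20 hr, ambient temperature.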
Six1-Eya2 blk = qHTS Assay for Inhibitors of the Six1/Eya2 Interaction | activity change, % (test concentration not listed) | 360,000 compounds, 0.56% hits | Homeobox protein SIX1 (Homo sapiens) + Protein phosphatase EYA2 (Homo sapiens), … | AlphaScreen GST-Six1/His-Eya2 binding, biochemical; hits give low values; in the data active means activity change below about -65%; inconclusive means mostly about -30% to -63%
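Six1/Eya2 binding was read as AlphaScreen signal after compounds were pinned into GST-Six1 plus His-tagged Eya2 (5X stock 250/500 nM) in pH 8.0 Tris/NaCl/TCEP buffer, beads added, then incubated 1 h, 37 C, dark.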
CBFb RUNX1 block = qHTS Assay for Compounds Blocking the Interaction Between CBF-beta and RUNX1 for the Treatment of Acute Myeloid Leukemia. Runt-related transcription factor 1 (Homo sapiens) + Core-binding factor subunit beta …. AlphaScreen CBFb-His/RUNX1-biotin binding, biochemical. Potency, µM (series often up to 59.8 µM), usual class: inhibitors. 230,000 tested, under 10 active. AID 1477, 2009
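AlphaScreen proximity signal reports loss of binding between His-tagged CBF-beta and biotin-labelled RUNX1, each at 30 nM. Proteins are pre-associated for 20 minutes, compounds added for 15 minutes, then beads for 90 minutes, all at ambient temperature.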
CtBP-E1A inh = qHTS Assay for Inhibitors of the CtBP/E1A Interaction; AlphaScreen GST-E1A/His-CtBP binding, 1536-well; hits give low values; CtBP / adenovirus E1A interaction (AlphaScreen); 340,000 compounds, 0.49% hits; activity change, % (concentration not given with the values); AID 651724, 2012; in the data active means activity change below about -65%; inconclusive means mostly about -30% to -63%
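AlphaScreen with 125 nM GST-E1A and 125 nM His-CtBP (5X stocks) in Tris pH 8.0, 300 mM NaCl, BSA, Tween 20, TCEP. Compounds preincubated 2 h at 37 deg C, then glutathione donor/nickel acceptor beads added for 1 h at 37 deg C in dark.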
Gal4-VP16 FLuc = VP16 counterscreen qHTS for inhibitors of ROR gamma transcriptional activity | Potency, µM (highest dose often 53.6 µM), hits mostly inhibitors | Drosophila S2 Gal4-VP16 UAS-luciferase, luminescence, 20 h | AID 2546, 2010 | 310,000 compounds, 3.5% hits;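 further: Gal4-VP16 expression switched on by copper sulfate through the metallothionein promoter; nearly all actives have a fitted effect of over 50% in size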
MBNL1 CUG block = qHTS Assay for Inhibitors of MBNL1-poly(CUG) RNA binding; Potency, µM (top dose mostly 57.5 µM), hits mostly inhibitors; AID 2675, 2010; 280,000 compounds, 0.036% hits; TR-FRET MBNL1-His/biotin-(CUG)12 binding, 665/545 ratio; active means well fitted inhibition curve with a large enough effect in the signal ratio, with a control signal flat, not every such curve was filed as active; inconclusive means small, poorly fitted or top-dose-only effect, or effect the other way, or a change in a side signal; inactive means no such curve, though single readings can be large or run the other way; the % refers to the signal ratio
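Ratiometric TR-FRET (665 over 545 nm, excitation 340 nm) tracks disruption of MBNL1-His/biotin-(CUG)12 complex after 60 min at room temperature, with compounds at 92 nM to 58 uM final.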
Hits are given with their value; [ ] = another dose, or the depositor's remark. Unless noted, the call rests on the fitted dose curve; in most records, active means well fitted curve in the direction sought with a large enough effect; inconclusive means small, poorly fitted or top-dose-only effect, or another doubt; inactive means no such curve, though single readings can be large; an effect the other way counts as inactive or inconclusive.

Screening O=C(Nc1cccc(Cl)c1)Nn1cnnc1 returned RORg inh inactive, Six1-Eya2 blk inactive, CBFb RUNX1 block inactive, CtBP-E1A inh inactive, Gal4-VP16 FLuc inactive and MBNL1 CUG block 25.1µM.
For C/C(=N\NC(=S)NC1CCCCC1)c1ccc(OC(F)F)cc1OC(F)F the results were RORg inh inconclusive, Six1-Eya2 blk inactive, CBFb RUNX1 block inactive, CtBP-E1A inh inactive, Gal4-VP16 FLuc inconclusive and MBNL1 CUG block inactive.
For CC(=O)c1ccc(OC(=O)CCc2ccccc2)cc1 the results were RORg inh inactive, Six1-Eya2 blk -79.5, CtBP-E1A inh inconclusive, Gal4-VP16 FLuc inactive and MBNL1 CUG block inactive.
`CC(C)c1cc(C(=O)NNC(=S)NCc2ccco2)c(O)c(C(C)C)c1` gave RORg inh 12.6µM, Six1-Eya2 blk inactive, CBFb RUNX1 block inactive, CtBP-E1A inh inactive, Gal4-VP16 FLuc inconclusive and MBNL1 CUG block inactive.
Screening O=C(N/N=C/c1cc(Br)cc(Br)c1O)c1cccc(N2CCCC2=O)c1 returned RORg inh 3.5µM, Six1-Eya2 blk inconclusive, CBFb RUNX1 block inactive, CtBP-E1A inh inconclusive, Gal4-VP16 FLuc 10µM and MBNL1 CUG block inactive.
For Nc1ccc(C(=O)N/N=C\C=C\c2ccc([N+](=O)[O-])cc2)cc1 the results were RORg inh inactive, Six1-Eya2 blk inactive, CBFb RUNX1 block inactive, CtBP-E1A inh inactive, Gal4-VP16 FLuc inactive and MBNL1 CUG block inconclusive.
Nc1nccc(N2CCCCC2)n1 was read as Six1-Eya2 blk inactive and CtBP-E1A inh inactive.
For CCOC(=O)c1ccc(NC(=O)c2c(NC(=O)CCC(=O)O)sc3c2CCCCC3)cc1 the results were RORg inh 10µM, Six1-Eya2 blk inactive, CBFb RUNX1 block inactive, CtBP-E1A inh inactive, Gal4-VP16 FLuc inactive and MBNL1 CUG block inactive.
Screening Cc1ccc(S(=O)(=O)/N=C(/NC(=S)Nc2cccc(C)c2)c2ccccc2)cc1 returned RORg inh inconclusive, Six1-Eya2 blk inactive, CBFb RUNX1 block inactive, CtBP-E1A inh inactive, Gal4-VP16 FLuc 13µM and MBNL1 CUG block inactive.
For O=c1c2c(-c3cccs3)csc2[nH]c(=S)n1-c1ccccc1 the results were RORg inh 2.24µM, Six1-Eya2 blk inactive, CBFb RUNX1 block inactive, CtBP-E1A inh inactive, Gal4-VP16 FLuc 3.55µM and MBNL1 CUG block inactive.
For COC(=O)N1C(c2ccccc2)=Cc2ccccc2C1CC(C)=O (configuration not stated) the results were CBFb RUNX1 block inactive[13.1 µM].
Cc1ccc(S(=O)(=O)N2[C@@H](c3ccccc3F)C(C(=O)O)=CC[C@H]2c2ccc3c(c2)OCO3)cc1 was read as Six1-Eya2 blk inactive and CtBP-E1A inh inactive.
CC(NS(=O)(=O)c1ccc(NC(=O)N2CCCCC2)cc1)c1ccccc1 (configuration not stated) was read as Six1-Eya2 blk inactive, CtBP-E1A inh inactive and MBNL1 CUG block inactive.
Screening O=c1cc(C(F)(F)F)nc(-n2[nH]c3c(c2=O)CCCC3)[nH]1 returned RORg inh inconclusive, Six1-Eya2 blk -85, CBFb RUNX1 block inactive, CtBP-E1A inh -88, Gal4-VP16 FLuc inactive and MBNL1 CUG block inactive.
CCOc1ccc(Nc2c3c(nc4ncnn24)CC(C)CC3)cc1 (configuration not stated) was read as RORg inh inactive, Six1-Eya2 blk inactive, CBFb RUNX1 block inactive, CtBP-E1A inh inactive, Gal4-VP16 FLuc inactive and MBNL1 CUG block inactive.
Screening C=CCn1c(SCC(C)=O)nc2scc(-c3ccc(C)o3)c2c1=O returned RORg inh inactive, Six1-Eya2 blk inactive, CtBP-E1A inh inactive, Gal4-VP16 FLuc inactive and MBNL1 CUG block inactive.
For O=S(=O)(NCc1ccccc1)[C@@H]1CC2C=CC1C2 (some centres not stated) the results were Six1-Eya2 blk inactive and CtBP-E1A inh inactive.
CCN(CC)c1ccc(/C=N/NC(=O)c2cccc(S(=O)(=O)Nc3ccccc3OC)c2)c(O)c1 was read as RORg inh 2.51µM, Six1-Eya2 blk inconclusive, CBFb RUNX1 block inactive, CtBP-E1A inh inactive, Gal4-VP16 FLuc 4.47µM and MBNL1 CUG block inactive.
Screening COC(=O)c1c(N)sc2c1CCN(c1ncc(C(F)(F)F)cc1Cl)C2 returned RORg inh 1.6µM, Six1-Eya2 blk inactive, CBFb RUNX1 block inactive, CtBP-E1A inh inactive, Gal4-VP16 FLuc inconclusive and MBNL1 CUG block inactive.
Cc1ccc(N2CN(Cc3ccco3)CNC2=S)c(C)c1 was read as RORg inh inactive, Six1-Eya2 blk inactive, CBFb RUNX1 block inactive, CtBP-E1A inh inactive and Gal4-VP16 FLuc inactive.
`O=C(NNC(=S)NC(=O)c1ccccc1Cl)c1cccc([N+](=O)[O-])c1` gave RORg inh inconclusive, Six1-Eya2 blk inactive, CtBP-E1A inh inactive, Gal4-VP16 FLuc inconclusive and MBNL1 CUG block inconclusive.
Screening CN(CCCNC(=O)c1cc2c(Cl)nc3ccccc3c2s1)Cc1ccccc1 returned RORg inh inconclusive, Six1-Eya2 blk inactive, CBFb RUNX1 block inactive, CtBP-E1A inh inactive, Gal4-VP16 FLuc 11.2µM and MBNL1 CUG block inactive.
For Clc1ccc(N=c2ssnc2Cl)nc1 the results were RORg inh 10µM, Six1-Eya2 blk inactive, CBFb RUNX1 block inactive, Gal4-VP16 FLuc inactive and MBNL1 CUG block inactive.
`CCOC(=O)c1ccc(NC(=S)NCc2ccco2)cc1` gave RORg inh 10µM, Six1-Eya2 blk inactive, CBFb RUNX1 block inactive, CtBP-E1A inh inactive, Gal4-VP16 FLuc inactive and MBNL1 CUG block inactive.
Screening O=c1[nH]cnc2c1C1(CCCC1)Cc1ccccc1-2 returned RORg inh inactive, Six1-Eya2 blk inactive, CBFb RUNX1 block inactive, CtBP-E1A inh inactive, Gal4-VP16 FLuc inactive and MBNL1 CUG block inactive.
OCc1nc2ccccc2n1Cc1ccc(Cl)cc1 was read as RORg inh inactive, Six1-Eya2 blk inactive, CtBP-E1A inh inactive, Gal4-VP16 FLuc inactive and MBNL1 CUG block inactive.
`Cc1nnc(NC(=O)c2ccc3c(c2)OCO3)s1` gave RORg inh inactive, Six1-Eya2 blk inactive, CBFb RUNX1 block inactive, CtBP-E1A inh inactive, Gal4-VP16 FLuc inactive and MBNL1 CUG block inactive.
Screening Cc1cccc(NC(=S)NNC(=O)c2ccc3c(c2)OCO3)c1 returned RORg inh inactive, Six1-Eya2 blk inactive, CBFb RUNX1 block inconclusive, CtBP-E1A inh inactive, Gal4-VP16 FLuc inconclusive and MBNL1 CUG block inactive[11.5 µM].
For Cc1c(/C=N\NC(=O)C2COc3ccccc3O2)c2ccccc2n1C (configuration not stated) the results were RORg inh inactive, Six1-Eya2 blk inactive, CBFb RUNX1 block inactive, CtBP-E1A inh inactive, Gal4-VP16 FLuc inactive and MBNL1 CUG block inactive.
